PMC11062922 (Nature Chemical Biology, 2023)
Read-outs that look alike come from different tables or passages of the source.

Columns and labels:
Parameters in all cases: species or system human, MV4-11 + K-562 + COLO205 + SK-N-BE2 + OVCAR-8
PRKDC = details: read-out: apparent Kd; compound concentrations:100 nM and 1000 nM (sheet 'Samples'); n = 1
T10 = system: T1, T10; details: read-out: apparent Kd; compound concentrations:100 nM and 1000 nM (sheet 'Samples'); n = 1
T1 construct: gene NAT10

PRKCD = details: read-out: apparent Kd, compound concentrations: 100 nM and 1000 nM (sheet 'Samples'), n = 1
RAB14 = details: read-out: apparent Kd, n = 1
CAMKK2 = details: read-out: apparent Kd, compound concentrations: 100 nM and 1000 nM (sheet 'Samples'), n = 1
BMPR2 = details: read-out: apparent Kd, compound concentrations: 100 nM and 1000 nM (sheet 'Samples'), n = 1
JAK1 = details: read-out: apparent Kd, n = 1
LATS1 = details: read-out: apparent Kd, compound concentrations: 100 nM and 1000 nM (sheet 'Samples'), n = 1
PKN1 = details: read-out: apparent Kd, n = 1
PRKACB = details: read-out: apparent Kd, n = 1
RPS6KA3 = details: read-out: apparent Kd, compound concentrations: 100 nM and 1000 nM (sheet 'Samples'), n = 1
TBK1 = details: read-out: apparent Kd, compound concentrations: 100 nM and 1000 nM (sheet 'Samples'), n = 1
MTHFD1 = details: read-out: apparent Kd, n = 1
WEE1 = details: read-out: apparent Kd, n = 1
NME2;NME2P1 = details: read-out: apparent Kd, n = 1
SMC4 = details: read-out: apparent Kd, n = 1
AGK = details: read-out: apparent Kd, n = 1
NEK3 = details: read-out: apparent Kd, compound concentrations: 100 nM and 1000 nM (sheet 'Samples'), n = 1
PKN2 = details: read-out: apparent Kd, n = 1
PRKCI = details: read-out: apparent Kd, n = 1
[1] = compound concentrations:100 nM and 1000 nM (sheet 'Samples')

## Cc1cccc(-c2cc(-c3c[nH]nc3-c3ccccn3)ccn2)c1 [GW679395X]
PRKDC
  potency estimated from few doses: 1130 nM
T10
  potency estimated from few doses: 1940 nM

## Cn1cc(C2=C(c3cn(CCCO)c4ccccc34)C(=O)NC2=O)c2ccccc21 [RO0317377-000]
PRKCD; CATDS: 9.7795114941797295E-2
  potency estimated from few doses: 2020 nM

## COc1ccc(Nc2nccc(N3CCC(NC(=O)Nc4ccc5c(c4)OCO5)C3)n2)cc1 (stereo not shown) [GSK1379745A]
RAB14; compound concentrations: 100 nM and 1000 nM (sheet 'Samples'), CATDS: 3.8007636055388601E-2
  potency estimated from few doses: 1680 nM

## COc1cccc(-n2ncc3c(N/N=C/c4ccc(C(=O)NCCN(C)C)cc4)ncnc32)c1.Cl [GW784307A]
CAMKK2; CATDS: 2.5303732707076199E-2
  potency estimated from few doses: 2120 nM

## COc1cc(Nc2ccnc3cc(-c4ccncc4)ccc23)cc(OC)c1OC.Cl [GW494610A]
BMPR2; CATDS: 2.09550401545208E-2
  potency estimated from few doses: 2200 nM

## O=C1N=C(NCc2cccs2)SC1Cc1ccc2ncccc2c1 (stereo not shown) [RO4629078-000]
CAMKK2; CATDS: 1.0556199661625101E-2
  potency estimated from few doses: 586 nM
JAK1; compound concentrations: 100 nM and 1000 nM (sheet 'Samples'), CATDS: 8.4918440228529003E-3
  potency estimated from few doses: 1060 nM
LATS1; CATDS: 8.7867541844469099E-3
  potency estimated from few doses: 953 nM
PKN1; compound concentrations: 100 nM and 1000 nM (sheet 'Samples'), CATDS: 8.6120949637054304E-3
  potency estimated from few doses: 1010 nM
PRKACB; compound concentrations: 100 nM and 1000 nM (sheet 'Samples'), CATDS: 8.4250069561530305E-3
  potency estimated from few doses: 1080 nM
PRKCD; CATDS: 8.2287657459755997E-3
  potency estimated from few doses: 1170 nM
RPS6KA3; CATDS: 8.4062550540876194E-3
  potency estimated from few doses: 1090 nM
TBK1; CATDS: 7.6855251717376097E-3
  potency estimated from few doses: 1490 nM

## O=C1N=C(NCCc2ccccn2)S/C1=C\c1ccc2ncccc2c1 [RO4508346-000]
MTHFD1; compound concentrations: 100 nM and 1000 nM (sheet 'Samples'), CATDS: 6.5916651027534801E-2
  potency estimated from few doses: 1980 nM

## CCN(CC)CCOc1ccc(Nc2ncc3cc(-c4c(Cl)cccc4Cl)c(=O)n(C)c3n2)cc1 [SB-601273]
WEE1; [1]
  potency estimated from few doses: 171 nM

## Nc1nc(-c2ccc3c(N)n[nH]c3c2)cc(N2CCCCC2)n1 [GSK2228768A]
NME2;NME2P1; [1]
  potency estimated from few doses: 1380 nM
SMC4; [1]
  potency estimated from few doses: 2040 nM

## Cl.Cl.Cl.c1ccc(Oc2ccc(Nc3ccnc4cc(-c5ccc(CN6CCNCC6)o5)ccc34)cc2)nc1.c1ccc(Oc2ccc(Nc3ccnc4cc(-c5ccc(CN6CCNCC6)o5)ccc34)cc2)nc1 [GW567142A]
AGK; compound concentrations: 100 nM and 1000 nM (sheet 'Samples'), CATDS: 1.95822774177494E-2
  potency estimated from few doses: 1230 nM
NEK3; CATDS: 1.7301178546407801E-2
  potency estimated from few doses: 1910 nM
PKN2; compound concentrations: 100 nM and 1000 nM (sheet 'Samples'), CATDS: 1.6443566928173701E-2
  potency estimated from few doses: 2350 nM

## O=S(=O)(CCOCc1ccc(-c2ccc3ncnc(Nc4ccc(OCc5cccc(F)c5)c(Cl)c4)c3c2)o1)c1ccccc1 [GW615311X]
NEK3; CATDS: 2.1900299581920201E-2
  potency estimated from few doses: 2460 nM
PRKCI; compound concentrations: 100 nM and 1000 nM (sheet 'Samples'), CATDS: 2.29472037028754E-2
  potency estimated from few doses: 2160 nM

## Fc1ccc(-c2c(-c3ccncc3)[nH]c3nccnc23)cc1 [RO1155697-000]
AGK; [1]
  potency estimated from few doses: 1640 nM

## Nc1nc(N)c2nc(-c3ccccc3)[nH]c2n1 [SKF-12778]
JAK1; [1]
  potency estimated from few doses: 953 nM
PRKACB; [1]
  potency estimated from few doses: 1790 nM
PRKDC
  potency estimated from few doses: 716 nM
RAB14; [1]
  potency estimated from few doses: 1300 nM
T10
  potency estimated from few doses: 1130 nM

## CNC(=O)c1ccccc1Nc1nc(Nc2cccc(CS(C)(=O)=O)c2)ncc1C.O=CO [GSK1520489A]
BMPR2; CATDS: 1.16298732818768E-2
  potency estimated from few doses: 672 nM
LATS1; CATDS: 9.9587793654228995E-3
  potency estimated from few doses: 1340 nM
RPS6KA3; CATDS: 1.12432401151655E-2
  potency estimated from few doses: 768 nM
TBK1; CATDS: 1.25946113140399E-2
  potency estimated from few doses: 504 nM
WEE1; compound concentrations: 100 nM and 1000 nM (sheet 'Samples'), CATDS: 2.0722471674581099E-2
  potency estimated from few doses: 127 nM

## COc1ccc(C2=NC(c3ccc(Cl)cc3F)C(C(=O)Nc3ccc4[nH]ncc4c3)=C(C)N2)cn1.O=C(O)C(F)(F)F (stereo not shown) [GSK534913A]
PKN1; [1]
  potency estimated from few doses: 2050 nM

## COc1cc(F)c(F)c(F)c1C(=O)c1cnc(NC2CCN(S(C)(=O)=O)CC2)nc1N [RO4600703-000]
MTHFD1; [1]
  potency estimated from few doses: 1300 nM

## Nc1c(C(=O)c2ccccc2)cnn1-c1ccc(F)cc1 [RO1151246-000]
PKN2; [1]
  potency estimated from few doses: 1910 nM
PRKCI; [1]
  potency estimated from few doses: 2030 nM

## O=C1NC(=O)C(c2cccc(Cl)c2)=C1Nc1ccc(O)c(Cl)c1 [SB-409514]
SMC4; compound concentrations: 100 nM and 1000 nM (sheet 'Samples'), CATDS: 0.290936381936651
  potency estimated from few doses: 1760 nM

## Cc1[nH]nc2c1N=C(c1ccccc1Cl)c1cc([N+](=O)[O-])ccc1N2 [RO0274406-000]
NME2;NME2P1; compound concentrations: 100 nM and 1000 nM (sheet 'Samples'), CATDS: 6.5363052061215496E-2
  potency estimated from few doses: 1680 nM
